Screening data as filed in PubChem BioAssay.
In the library only some 6.5% were active in any assay of this set; here they are far more common.
Vaccinia mCherry: inhibitors of vaccinia virus infection (mCherry reporter signal); Vaccinia virus mCherry reporter infection, fluorescence; Potency, µM (highest dose often 36.5 µM), for the others: at the highest dose activity change, negative = inhibition, actives largely listed as inhibitors; 310,000 tested, 0.63% active; calls by dose curve; tested in A549 cells; note: potency is the fitted concentration of half-maximal effect; nearly all actives have a fitted effect of over 35% in size
HCMV inh: blocks human cytomegalovirus replication | HFF cells, HCMV-luciferase reporter, 72 h; stronger effect = lower value | activity change, negative = inhibition, % at 57.5 µM | 410,000 tested, 4.5% active | AID 1259415; in the data active = activity change below about -60%; inconclusive = no clear call, values can overlap the other calls; inactive = above about -39%
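Inhibition of viral replication was scored as loss of reporter luminescence in HFFs infected with HCMV-luciferase (MOI 1 PFU/cell) for 72 h; compounds tested at 2 doses, normalized to buffer and Salinomycin controls.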
FMDV antiviral: blocks foot and mouth disease virus. FMDV antiviral cell-based qHTS. Potency, µM (titrated, usually from 57.9 µM), for inactives: top-dose activity change, negative = inhibition, most hits filed as inhibitors. 410,000 tested, 1.2% active. AID 1159524; calls by dose curve; tested in HEK293T cells; note: read-out not given here; potency is the fitted concentration of half-maximal effect; nearly all actives have a fitted effect of over 45% in size
MARV entry inh: inhibitors of Marburg virus binding or cell entry; Marburg virus pseudotyped entry inhibition, cell reporter; Potency, µM (top dose mostly 37.8 µM), inactives show at the highest dose activity change, negative = inhibition, usual class: inhibitors; 300,000 tested, 1.8% active; calls by dose curve; tested in HEK293 cells; note: potency is the fitted concentration of half-maximal effect
Vaccinia Venus: inhibitors of vaccinia virus (Venus reporter) | Vaccinia virus Venus reporter expression, fluorescence | Potency, µM (series often up to 36.5 µM), inactives show at the top dose activity change, negative = inhibition, usual class: inhibitors | 330,000 tested, 0.46% active; calls by dose curve; tested in A549 cells; note: potency is the fitted concentration of half-maximal effect; nearly all actives have a fitted effect of over 30% in size
LASV entry inh: blocks Lassa virus binding to or entry into cells | 300,000 tested, 1.2% active | AID 540256 | Lassa virus pseudotype entry inhibition, cell reporter | Potency, µM (top dose mostly 37.9 µM), for inactives: at the top dose activity change, negative = inhibition, usual class: inhibitors; calls by dose curve; tested in HEK293 cells; note: potency is the fitted concentration of half-maximal effect; nearly all actives have a fitted effect of over 50% in size
An asterisk follows results filed as active; i = inactive; ? = inconclusive; nt = no result given; [ ] = remark or other dose. % is set by controls: 0 for no effect and ±100 for the full control effect.

SMILES	Vaccinia mCherry	HCMV inh	FMDV antiviral	MARV entry inh	Vaccinia Venus	LASV entry inh
C#CCOCCOCCOCCNc1nc(N2CCN(C(=O)CCCCCCCCCCNC(=O)[C@@H]([C@H](C)O)n3cc(C)nn3)CC2)nc(N2CCN(C(=O)CCCCCCCCCCNC(=O)[C@@H]([C@H](C)O)n3cc(C)nn3)CC2)n1	-7.4%	-74.1*	-9.4%	nt	?	nt
O=C(CSc1nc2ncccc2[nH]1)Nc1ccc2c(c1)OCO2	i	16.7	17.6%	-2.6%[46.1 µM]	-8.2%	17.9%
Cc1cc(-c2ccccc2)nc(N2CCN(c3ccccn3)CC2)n1	-6.3%	-2.5	nt	9.2µM*	28.7%	4.61µM*
COc1cc(/C=C2\SC(=S)NC2=O)ccc1OS(=O)(=O)c1ccccc1	nt	nt	nt	-18.7%	nt	-1.2%
C/C=C/c1ccc(O)c(OC)c1	i	41.7	-3.0%	nt	-2.5%	nt
CC(C)C1=Nc2nc(N)nn2C(=O)C1	nt	nt	nt	4.4%	nt	nt
O=C(NCCc1ccccc1)C1CCN(c2nc3ccccc3o2)CC1	nt	-1.2	-23.7%	1.3%	nt	17.8%
Cc1nc(SCC(=O)OC(C)(C)C)c2c3c(sc2n1)CCCC3	-0.4%	-3.1	-5.8%	nt	-8.0%	-3.2%[46.1 µM]
CN(C)c1ccc(N=Nc2nc3ccccc3n2C)cc1	nt	?	3.98µM*	nt	nt	nt
Oc1c(CN2CCN(c3ccccn3)CC2)cc(Cl)c2cccnc12	nt	nt	?	7.08µM*	11.2µM*	12.6µM*
Cc1cc(NC(=O)CSCC(=O)Nc2cc(C(F)(F)F)ccc2N2CCOCC2)no1	nt	-35.9	-19.8%	nt	nt	nt
CCCCN(C)C(=O)c1sc(=O)n(Cc2c(C)cccc2C)c1C	i	-61.2*	-7.9%	nt	-0.1%	nt
CCOC(=O)c1[nH]c(C)c(CCC(=O)Nc2ccccc2C(=O)OC)c1C	?	-0.9	-9.4%	nt	-28.5%	?
Cc1ccc2c(c1)/C(=N/OS(=O)(=O)c1ccccc1)CCS2	nt	43.1	-3.3%	5.2%	nt	14.3%
CCCCCc1c(-c2ccc(Br)cc2)ncn1CCc1ccccc1OC	-4.0%	-104.4*	?	nt	-22.9%	nt
Oc1ccccc1Nc1nc(NCc2ccco2)c2ccccc2n1	nt	0.0	?	nt	nt	nt
COC(=O)c1ccc(NC(=O)c2nn(C)c3c2COc2ccccc2-3)cc1	18.1%	-70.9*	?	?	8.3%	?
Cn1c(/C=N/c2nc3ccccc3[nH]2)nc2ccccc21	-11.3%	-104.3*	46.4%	-9.2%	-9.6%	-16.8%
CC(C)CCn1c(SC(C)C#N)nc2ccccc2c1=O (stereo not given)	4.5%	nt	nt	nt	-10.4%	nt
O=C(NCCc1c[nH]c2ccccc12)C(=O)NCC1OCCCN1S(=O)(=O)c1ccccc1 (stereo not given)	-10.3%	?	?	?	-16.3%	?
COc1ccc2c(C)c(CCC(=O)NCc3ccccc3OC)c(=O)oc2c1	-14.4%	-11.9	-5.8%	-20.9%[46.1 µM]	-3.0%	11.0%[46.1 µM]
COc1ccccc1NC(=O)COc1ccc(C(=O)OCC(=O)NC(C)(C)C)cc1OC	-12.0%	2.6	22.4µM*	-5.6%[46.1 µM]	-8.8%	nt
COc1ccc(CN(C)CC(=O)Nc2ccc(SC(F)F)cc2)cc1OC	-19.5%	-3.0	17.8µM*	?	-16.6%	?
CCOc1ccc(-n2c(C)c(C(C)=O)c(C(C)=O)c2C)cc1	nt	?	-23.3%	-0.5%	-27.0%	1.3%
CCCCN(C(=O)CSc1nncn1-c1ccccc1)c1c(N)n(Cc2ccccc2)c(=O)[nH]c1=O	nt	-61.7*	1.2%	0.4%	nt	0.8%
Cc1nc2c(c(C)nn2-c2ccccc2)c(C)c1CCC(=O)Nc1ccc(CN2CCCC2)cc1	-3.0%	-64.4*	-24.9%	10µM*	-14.3%	?
COc1ccc(Cl)cc1C(=O)C1CCCN(Cc2cnc(C)s2)C1 (stereo not given)	-11.2%	-21.4	-13.6%	3.2%[46.1 µM]	-16.5%	11.2µM*
COc1ccc(CCNC(=O)Cc2c(C)c3ccc(O)c(C)c3oc2=O)cc1OC	-17.6%	-14.3	-13.8%	-6.9%[46.1 µM]	-13.1%	1.2%[46.1 µM]
Cc1ccc(-c2csc(NC(=O)C3=NN(c4ccccc4)C(=O)CC3)n2)cc1	-6.2%	-26.9	28.2µM*	?	-6.8%	?
CCOc1cccc(C(=O)Nc2cccc(-c3nnc(-c4ccccc4)o3)c2)c1	-13.4%	?	nt	?	-15.8%	?
